# According to publication PMC5540273 (PLoS ONE, 2017):
# Key:
# Settings in all cases: concentration: 1 μM,replicates: in singlicate; n = 1
# CDC2L2 = test system: CDC2L2
# CDC2L5 = test system: T1, CDC2L5
# T1 construct: gene CDK13
# CDK11 = test system: T2, CDK11
# T2 construct: gene CDK19
# CDK2 = test system: CDK2
# CDK3 = test system: CDK3
# CDK4-cyclinD1 = test system: CDK4-cyclinD1
# CDK4-cyclinD3 = test system: CDK4-cyclinD3
# CDK4 = test system: CDK4
# CDK5 = test system: CDK5
# CDK7 = test system: CDK7
# CDK8 = test system: CDK8
# CDK9 = test system: CDK9
# CDKL1 = test system: CDKL1
# CDKL2 = test system: CDKL2
# CDKL3 = test system: CDKL3
# CDKL5 = test system: CDKL5
# CHEK1 = test system: CHEK1
# CHEK2 = test system: CHEK2
# CIT = test system: CIT
# CLK1 = test system: CLK1
# 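Also: KINOMEscan kinase panel screen.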
SMILES,%Inh (CDC2L2) [%],%Inh (CDC2L5) [%],%Inh (CDK11) [%],%Inh (CDK2) [%],%Inh (CDK3) [%],%Inh (CDK4-cyclinD1) [%],%Inh (CDK4-cyclinD3) [%],%Inh (CDK4) [%],%Inh (CDK5) [%],%Inh (CDK7) [%],%Inh (CDK8) [%],%Inh (CDK9) [%],%Inh (CDKL1) [%],%Inh (CDKL2) [%],%Inh (CDKL3) [%],%Inh (CDKL5) [%],%Inh (CHEK1) [%],%Inh (CHEK2) [%],%Inh (CIT) [%],%Inh (CLK1) [%]
CCOC(=O)N1CCC(n2cnc(-c3ccc(F)cc3)c2-c2ccnc(N)n2)CC1 [SB-219952],23,30,29,0,0,24,6,32,0,30,22,0,7,0,30,13,0,2,41,0
O=C1NCCc2[nH]c(-c3ccncc3)cc21,0,38,22,1,13,21,36,27,29,71,19,97.9,5,7,2,29,0,31,99.7,99.5
C[C@@H](Oc1cc(-n2cnc3cc(-c4cnn(C)c4)ccc32)sc1C(N)=O)c1ccccc1Cl [GSK580432],0,0,28,26,20,0,3,18,0,0,17,5,20,22,0,0,32,0,32,59
COc1ccc(Nc2nccc(N3CCC(NC(=O)c4cccc(C#N)c4)C3)n2)cc1 (centres unmarked) [GSK1379730],0,0,4,0,26,34,0,36,7,0,17,0,24,0,0,0,0,0,0,11
Cc1n[nH]c2cc(Nc3ccnc(Nc4cccc(CN5CCOCC5)c4)n3)ccc12 [GW682569],24,0,19,0,5,0,0,31,0,0,35,4,2,17,0,0,0,27,35,29
Cn1ccc2ncnc(Oc3ccc(NC(=O)Nc4cccc(C(F)(F)F)c4)c(F)c3)c21,0,33,99.3,7,39,16,0,0,10,68,100,24,62,45,7,0,0,1,78,13
c1ccc(Oc2ccc(Nc3ccnc4ccc(-c5ccccn5)cc34)cc2)cc1 [GW407034],0,0,12,0,15,0,12,0,93.1,0,0,0,9,16,0,14,26,0,4,14
O=C(Nc1cccc(C(F)(F)F)c1)c1cccc(Oc2ccc3nccn3n2)c1,3,0,0,11,22,18,19,0,0,0,0,0,14,18,0,3,0,0,13,7
CC(=O)Nc1ccc(-c2cc3ncnc(SCC(=O)O)c3s2)cc1,17,0,26,12,4,16,31,0,14,40,0,85,16,0,26,18,1,26,0,31
Cc1cccc2c(-c3ccncc3)c(-c3ccc(F)cc3)nn12.Cl [GW461487],0,0,0,0,0,0,0,36,0,0,25,0,12,8,0,0,0,0,90,17
